High-throughput results: PubChem BioAssay, National Center for Advancing Translational Sciences (NCATS)
TGFb inhibitor = blocks TGF-b signaling; HepG2 CAGA-GFP TGF-b/SMAD3 reporter, GFP fluorescence, 18 h; TGF-beta stimulated, 500 pg/mL final; Potency, µM (doses to about 46.1 µM), for inactives: top-dose activity, negative = inhibition, hits mostly inhibitors; 410,000 compounds, 1.2% hits; AID 588855; further: on the % scale 0 is the no-effect control and ±100 the full control effect; nearly all actives have a fitted effect of over 65% in size
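Cell-based qHTS in HEPG2 carrying a CAGA-GFP Smad reporter; compounds added before 500 pg/mL final TGF-beta, 18 h incubation at 37 degrees C, GFP fluorescence quantified per cell by imaging cytometry.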
ATXN viability = reduces viability in counter-screen for ATXN expression inhibitors | Potency, µM (top dose mostly 56.7 µM), most hits filed as cytotoxic | S2 cells (HEK-293 line with an ATXN2-luciferase reporter) viability, CellTiter-Fluor protease fluorescence, 24 h | 400,000 compounds, 0.49% hits; further: nearly all actives have a fitted effect of over 40% in size
ATXN2 expr inh = ATXN2 expression inhibition. AID 1745845. HEK-293 ATXN2-luciferase reporter, luminescence, 24 h. Potency, µM (doses to about 57 µM), without a hit: at the highest dose activity change, negative = inhibition, hits mostly inhibitors. 360,000 compounds, 0.72% hits; further: on the % scale 0 is the no-effect control and ±100 the full control effect; nearly all actives have a fitted effect of over 55% in size
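ATXN2-luciferase reporter cells (luciferase flanked by upstream and downstream ATXN2 gene portions) were treated 24 h at 37 °C with compounds at up to 57 uM. SteadyGlo luminescence gave expression; GF-AFC fluorescence gave viability.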
HT1080 IDH1KD tx = toxicity to HT-1080 IDH1 knockdown cells (counter line); AID 686971; 360,000 compounds, 2% hits; HT-1080 IDH1 knockdown viability, ATP luminescence, 48 h; Potency, µM (series often up to 46.1 µM), without a hit: at the highest dose activity, negative = toxicity, most hits filed as cytotoxic;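 further: 0% = DMSO wells and -100% = cell-free medium wells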
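Luminescent ATP read-out (CellTiter-Glo, 10 min at room temperature) after 48 h compound exposure at 37 °C gave viability of IDH1-knockdown HT-1080 cells. Activity was normalised to DMSO and cell-free wells, then fitted as concentration-response curves.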
HepG2 tox-1 = counter-screen for TGF-b inhibitors: cytotoxicity in HepG2 cells; AID 588856; HepG2 CAGA-GFP viability, ATP luminescence, 18 h; 410,000 compounds, 0.76% hits; Potency, µM (doses to about 46.1 µM), inactives show top-dose activity change, negative = cytotoxicity, actives largely listed as cytotoxic
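CellTiter-Glo luminescence gave cytotoxicity after 18 hours at 37 degrees C. The cells were HepG2 CAGA-GFP in 1% FBS DMEM, stimulated with 500 pg/mL TGF-beta after compound addition. %Activity was normalised to no-cell wells (complete cell-killing) and DMSO (no toxicity), and curves were fitted and classified.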
HT1080-NT tox = kills 2HG-producing HT-1080-NT fibrosarcoma cells | AID 686970 | Potency, µM (highest dose often 46.1 µM), inactives show top-dose activity, negative = less viability, hits mostly cytotoxic | 360,000 compounds, 1.6% hits | HT-1080-NT fibrosarcoma viability, CellTiter-Glo ATP luminescence, 48 h;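 further: NT is the 2HG producing partner of a matched IDH1 knockdown line; 0% = DMSO-treated cells and -100% = media-only wells without cells; nearly all actives have a fitted effect of over 55% in size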
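Fibrosarcoma NT cells, 750 per well in 5% FBS RPMI, were exposed to compound for 48 hours. Viability: CellTiter-Glo luminescence.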
TGFb CAGA inh = TGF-b pathway inhibition, cherry-pick retest | shares compounds with TGFb inhibitor | HepG2 CAGA-GFP TGF-b reporter, GFP fluorescence, 18 h; cells stimulated with TGF-beta, 500 pg/mL | Potency, µM (titrated, usually from 46.1 µM), for the others: at the top dose activity, negative = inhibition, hits mostly inhibitors | 1,600 compounds, 63% hits | AID 720534; further: on the % scale 0 is the no-effect control and ±100 the full control effect; nearly all actives have a fitted effect of over 65% in size
HepG2 tox-2 = toxic to HepG2 cells in TGF-b counterscreen | shares compounds with TGFb inhibitor | HepG2 CAGA-GFP viability, ATP luminescence, 18 h; cells stimulated with TGF-beta, 500 pg/mL | Potency, µM (top dose mostly 46.1 µM), inactives show at the highest dose activity, negative = cytotoxicity, hits mostly inhibitors | 1,600 compounds, 27% hits; further: on the % scale 0 is the no-effect control and ±100 the full control effect; nearly all actives have a fitted effect of over 70% in size
CCL64 TGFb inh = orthogonal confirmation of TGF-b inhibitors in CCL64 cells. shares compounds with TGFb inhibitor. AID 720536. 1,600 compounds, 41% hits. Potency, µM (series often up to 46.1 µM), for the others: at the top dose activity, negative = inhibition, hits mostly inhibitors. CCL64 CAGA-GFP reporter, TGF-b stimulated, GFP fluorescence, 18 h; further: nearly all actives have a fitted effect of over 65% in size
TGFb COP inh = TGF-b inhibition validated with COP promoter; shares compounds with TGFb inhibitor; HepG2 COP-GFP TGF-b reporter, GFP fluorescence, 18 h; cells stimulated by added recombinant TGF-beta; Potency, µM (highest dose often 46.1 µM), for inactives: top-dose activity, negative = inhibition, hits mostly inhibitors; 1,600 compounds, 3% hits; further: nearly all actives have a fitted effect of over 70% in size
* = called active by the depositor; i = inactive; u = inconclusive; x = no result shown. Shown are actives, neighbours in structure and some others; about 3.9% of the full set was active somewhere. The call rests on the fitted dose curve; in most records, active means well fitted curve in the direction sought with a large enough effect; inconclusive means small, poorly fitted or top-dose-only effect, or another doubt; inactive means no such curve, though single readings can be large; an effect the other way counts as inactive or inconclusive. Potency means the concentration at half of the fitted maximal effect.

SMILES	TGFb inhibitor	ATXN viability	ATXN2 expr inh	HT1080 IDH1KD tx	HepG2 tox-1	HT1080-NT tox	TGFb CAGA inh	HepG2 tox-2	CCL64 TGFb inh	TGFb COP inh
CC(C)C[C@H]1CNC(=S)N1CC1CCCN1C[C@H](Cc1ccccc1)N1C[C@H](Cc2ccc(O)cc2)N(CC2CCCCCC2)C1=S (stereo partly specified)	6.31µM*	i	-30.6%	u	-26.3%	-21.2%	14.6µM*	u	5.8µM*	30.8%
Clc1ccc(/C=C/c2ccnc3ccccc23)c(Cl)c1	u	x	x	x	-41.8%	x	x	x	x	x
O=C1C=C(N2CCN(c3ccccn3)CC2)C(=O)c2c(O)ccc(O)c21	7.08µM*	u	u	-27.0%	-92.1%	-6.0%	4.61µM*	9.2µM*	u	-9.5%
CCOc1ccc(Nc2c(S(=O)(=O)c3ccc(Cl)cc3)cnc3ccc(OCC)cc23)cc1	-7.8%	i	4.5%	x	-31.3%	x	x	x	x	x
O=C1C(Nc2ccc(O)cc2)=C/C(=N/S(=O)(=O)c2cccs2)c2ccccc21	1µM*	8.91µM*	3.98µM*	1.46µM*	1.12µM*	2.31µM*	0.651µM*	1.03µM*	3.66µM*	1.03µM*
CCc1ccccc1N1CCN(S(=O)(=O)c2cc(OC)ccc2OC)CC1	u	i	10.1%	u	-2.8%	2.9%	25.9µM*	u	u	26.8%
O=C(OC(C(=O)Nc1cc(Cl)cc(Cl)c1)c1ccccc1)C1=COCCO1 (stereo unspecified)	15.8µM*	u	-11.9%	-1.1%	-14.1%	-0.2%	u	u	18.4µM*	43.5%
CCCCCOc1ccc(C2SC(=O)NC2=O)cc1OCC (stereo unspecified)	x	i	14.4%	x	x	x	x	x	x	x
CC1C(=O)N(Cc2cn(CCC3OCCCO3)nn2)CCS(=O)(=O)N1Cc1ccc(-c2ccc(Cl)cc2)cc1 (stereo unspecified)	12.6µM*	28.2µM*	17.8µM*	u	-27.4%	u	u	u	u	67.1%
COc1ccccc1/C=C/C(=O)N1CCc2cc(OC)c(OC)cc2C1C (stereo unspecified)	14.1µM*	i	-24.2%	u	-18.7%	u	11.6µM*	u	-23.6%	45.2%
CCn1nc([N+](=O)[O-])c(C(C#N)c2nc3cc(C(F)(F)F)ccc3s2)c(Cl)c1=O (stereo unspecified)	0.355µM*	x	u	0.316µM*	-99.8%	0.631µM*	3.26µM*	8.2µM*	5.17µM*	-28.7%
CC(=O)c1ccc(-c2cnc3c(NC=O)cc(-c4cnn(C)c4)cn23)cc1	u	i	-4.8%	u	10.3%	u	x	x	x	x
Cc1ccc(C(=O)n2nc(C)c(S(=O)(=O)N3CCCCCC3)c2C)cc1	0.0%	i	-2.2%	x	2.6%	x	x	x	x	x
COc1ccc(-c2cc(N)n(S(=O)(=O)c3c(F)c(F)c(F)c(F)c3F)n2)cc1OC	3.98µM*	10µM*	7.94µM*	3.98µM*	8.91µM*	7.08µM*	2.59µM*	8.2µM*	2.91µM*	u
CCCc1nc([N+](=O)[O-])c(S(=O)(=O)c2ccccc2)n1CC(C)C	10µM*	u	u	u	-64.1%	-9.7%	20.6µM*	u	16.4µM*	28.4%
CCOc1ccc(S(=O)(=O)N2CCN(CC(O)COc3cccc([N+](=O)[O-])c3)CC2)cc1 (stereo unspecified)	u	i	-26.1%	-19.0%	-28.1%	0.8%	u	-13.1%	u	18.5%
COc1ccccc1CN1CCOc2ccc(CN3CCC(Oc4cccnc4)CC3)cc2C1	x	i	x	x	x	x	x	x	x	x
O=S(=O)(Nc1ccc(-c2ccc(N3CCCCC3)nn2)cc1)c1ccc(OC(F)(F)F)cc1	u	u	-8.6%	x	-18.6%	x	x	x	x	x
Cc1ccc(NC(=O)CN(C)C(=O)c2cc(-c3ccccc3)nn2-c2ccccc2)cc1	11.2µM*	i	-3.1%	-20.2%	-0.8%	-9.3%	18.4µM*	-22.4%	16.4µM*	9.2%
Oc1c(C(c2ccccn2)N2CCCCC2)cc(Cl)c2cccnc12 (stereo unspecified)	7.94µM*	i	u	16.4µM*	-40.6%	14.6µM*	u	u	u	-0.4%
C=CC[C@H](CC(=O)NCCO)C(=O)NC[C@H](OC(=O)[C@@H](CC=C)Cc1ccc(F)cc1)c1ccccc1	-0.9%	i	10.1%	-2.8%	-20.3%	3.9%	x	x	x	x
O=C(O)c1ccccn1	27.9%	i	0.1%	2.0%	6.4%	2.4%	x	x	x	x
